Activity calls are given as the source filed them. The calls were made as follows: active = hit-call score of the fitted dose curve at least 0.9, where 1 is the maximum; inactive = score below 0.9.
Assays:
[1] = read-out: Transforming growth factor beta 1 (TGFb1), TGFB1 (gene 7040); assay: BSK_BE3C_TGFb1: BioMAP Diversity Plus: BE3C Assay for Transforming growth factor beta 1 (TGFb1) Biomarker Activity (AID 2283036); details: primary human bronchial epithelial cells; actives raise or lower the signal
Summary of the method: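 TGF-b1 measured via ELISA, 24 h after chemical dosing of human bronchial epithelial cells (BE3C). Overt cytotoxicity assessed in parallel by SRB (0.1%, TCA-fixed, 560 nm); analysis bidirectional relative to DMSO.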

[2] = read-out: Plasminogen activator inhibitor-1 (PAI1), SERPINE1 (gene 5054); assay: BSK_BE3C_PAI1: BioMAP Diversity Plus: BE3C Assay for Plasminogen activator inhibitor-1 (PAI1) Biomarker Activity (AID 2283037); details: primary human bronchial epithelial cells; actives raise or lower the signal
Summary of the method: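 In this multiplexed primary-cell system, bronchial epithelial cells receive test chemical and are sampled at 24 h. PAI-1 is read by ELISA, with DMSO serving as negative control for bidirectional fitting.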

[3] = read-out: Urokinase-type plasminogen activator receptor (uPAR), PLAUR (gene 5329); assay: BSK_BE3C_uPAR: BioMAP Diversity Plus: BE3C Assay for Urokinase-type plasminogen activator receptor (uPAR) Biomarker Activity (AID 2283039); details: primary human bronchial epithelial cells; actives raise or lower the signal
Summary of the method: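 Chemically treated human bronchial epithelial cells (lung primary) are assayed for uPAR by ELISA after 24 h, with data fitted in both directions using DMSO as negative control.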

[4] = read-out: Interleukin-6 (IL6), IL6 (gene 3569); assay: BSK_CASM3C_IL6: BioMAP Diversity Plus: CASM3C Assay for Interleukin-6 (IL6) Biomarker Activity for (AID 2283040); details: primary human coronary artery smooth muscle cells; actives raise or lower the signal
[5] = read-out: Tissue plasminogen activator (tPA), PLAT (gene 5327); assay: BSK_BE3C_tPA: BioMAP Diversity Plus: BE3C Assay for Tissue plasminogen activator (tPA) Biomarker Activity (AID 2283041); details: primary human bronchial epithelial cells; actives raise or lower the signal
Summary of the method: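 Using human lung primary bronchial epithelial cells, tPA was measured by ELISA 24 h after dosing; data fitted relative to DMSO.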

[6] = read-out: Interleukin-8 (IL8), CXCL8 (gene 3576); assay: BSK_CASM3C_IL8: BioMAP Diversity Plus: CASM3C Assay for Interleukin-8 (IL8) Biomarker Activity (AID 2283042); details: primary human coronary artery smooth muscle cells; actives raise or lower the signal;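 also: IL-8 protein level quantified by ELISA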
[7] = read-out: Human Leukocyte Antigen - DR isotype (HLADR), HLA-DRA (gene 3122); assay: BSK_CASM3C_HLADR: BioMAP Diversity Plus: CASM3C Assay for Human Leukocyte Antigen - DR isotype (HLADR) Biomarker Activity (AID 2283043); details: primary human coronary artery smooth muscle cells; actives raise or lower the signal;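 also: cell-surface HLA-DR protein level quantified by ELISA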
[8] = read-out: Macrophage colony-stimulating factor (MCSF), CSF1 (gene 1435); assay: BSK_CASM3C_MCSF: BioMAP Diversity Plus: CASM3C Assay for Macrophage colony-stimulating factor (MCSF) Biomarker Activity (AID 2283044); details: primary human coronary artery smooth muscle cells; actives raise or lower the signal;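 also: M-CSF protein amount quantified by ELISA after 24 h exposure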
[9] = read-out: Low-density lipoprotein receptor (LDLR), LDLR (gene 3949); assay: BSK_CASM3C_LDLR: BioMAP Diversity Plus: CASM3C Assay for Low-density lipoprotein receptor (LDLR) Biomarker Activity (AID 2283045); details: primary human coronary artery smooth muscle cells; actives raise or lower the signal;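 also: LDLR protein level on the cell surface quantified by ELISA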
[10] = read-out: Monocyte Chemoattractant Protein-1 (MCP1), CCL2 (gene 6347); assay: BSK_CASM3C_MCP1: BioMAP Diversity Plus: CASM3C Assay for Monocyte Chemoattractant Protein-1 (MCP1) Biomarker Activity (AID 2283046); details: primary human coronary artery smooth muscle cells; actives raise or lower the signal;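 also: MCP-1 level quantified by ELISA 24 h after dosing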
[11] = BSK_CASM3C_Proliferation: Cell Proliferation Assessment in the BioMAP Diversity Plus: CASM3C Assay (AID 2283047); details: primary human coronary artery smooth muscle cells;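 also: sulforhodamine B total protein stain as relative cell number at 560 nm; sub-confluent cells exposed 48 h before staining; fitted both ways against DMSO so gain or loss of cell number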
[12] = read-out: Monokine induced gamma interferon (MIG), CXCL9 (gene 4283); assay: BSK_CASM3C_MIG: BioMAP Diversity Plus: CASM3C Assay for Monokine induced gamma interferon (MIG) Biomarker Activity (AID 2283048); details: primary human coronary artery smooth muscle cells; actives raise or lower the signal;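 also: MIG protein level measured by ELISA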
[13] = read-out: serum amyloid A (SAA), SAA1 (gene 6288); assay: BSK_CASM3C_SAA: BioMAP Diversity Plus: CASM3C Assay for serum amyloid A (SAA) Biomarker Activity (AID 2283049); details: primary human coronary artery smooth muscle cells; actives raise or lower the signal;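 also: SAA protein level quantified by ELISA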
[14] = BSK_CASM3C_SRB: Viability Assessment in the BioMAP Diversity Plus: CASM3C Assay (AID 2283050); details: primary human coronary artery smooth muscle cells;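 also: total protein by SRB staining as cytotoxicity measure in parallel cultures; cells exposed to compound for 24 h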
[15] = read-out: Thrombomodulin, THBD (gene 7056); assay: BSK_CASM3C_Thrombomodulin: BioMAP Diversity Plus: CASM3C Assay for Thrombomodulin Biomarker Activity (AID 2283051); details: primary human coronary artery smooth muscle cells; actives raise or lower the signal;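 also: thrombomodulin protein level measured by ELISA 24 h after dosing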
[16] = read-out: Tissue Factor, F3 (gene 2152); assay: BSK_CASM3C_TissueFactor: BioMAP Diversity Plus: CASM3C Assay for Tissue Factor Biomarker Activity (AID 2283052); details: primary human coronary artery smooth muscle cells; actives raise or lower the signal;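 also: cell surface tissue factor protein level read by ELISA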
[17] = read-out: Interferon-gamma inducible Protein 10 (IP10), CXCL10 (gene 3627); assay: BSK_hDFCGF_IP10: BioMAP Diversity Plus: hDFCGF Assay for Interferon-gamma inducible Protein 10 (IP10) Biomarker Activity (AID 2283053); details: primary human foreskin fibroblasts; actives raise or lower the signal
Summary of the method: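 Chemical-treated human skin fibroblasts (primary) were sampled at 24 h for IP-10 by ELISA. Both increases and decreases relative to DMSO were scored.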

[18] = read-out: Urokinase-type plasminogen activator receptor (uPAR), PLAUR (gene 5329); assay: BSK_CASM3C_uPAR: BioMAP Diversity Plus: CASM3C Assay for Urokinase-type plasminogen activator receptor (uPAR) Biomarker Activity (AID 2283054); details: primary human coronary artery smooth muscle cells; actives raise or lower the signal;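 also: cell-surface uPAR protein level quantified by ELISA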
[19] = read-out: Vascular cell adhesion molecule 1 (VCAM1), VCAM1 (gene 7412); assay: BSK_CASM3C_VCAM1: BioMAP Diversity Plus: CASM3C Assay for Vascular cell adhesion molecule 1 (VCAM1) Biomarker Activity (AID 2283055); details: primary human coronary artery smooth muscle cells; actives raise or lower the signal;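 also: VCAM-1 protein level quantified by ELISA on the cells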

Measured: AC50

CCC[CH2][Sn]([Cl])([CH2]CCC)[CH2]CCC
active: [1] 0.147 µM | [2] 0.146 µM | [3] 0.148 µM | [4] 1.5 µM | [5] 0.227 µM | [6] 1.01 µM | [7] 0.353 µM | [8] 0.273 µM | [9] 0.226 µM | [10] 0.383 µM | [11] 0.148 µM | [12] 0.326 µM | [13] 0.148 µM | [14] 0.402 µM | [15] 3.97 µM | [16] 0.148 µM | [17] 0.259 µM | [18] 0.406 µM | [19] 0.148 µM

CC(C)(C)OOC(=O)c1ccccc1
active: [11] 8.08 µM | [17] 33.2 µM
inactive: all other assays above

Clc1ccc(C(c2ccc(Cl)cc2)C(Cl)(Cl)Cl)cc1
inactive: [1] | [2] | [3] | [4] | [5] | [6] | [12]
active: [7] 31.4 µM | [8] 14.7 µM | [9] 32.1 µM | [10] 36.9 µM | [11] 29.1 µM | [13] 33.3 µM | [14] 27.7 µM | [15] 6.95 µM | [16] 33.2 µM | [17] 14.1 µM | [18] 20 µM | [19] 20 µM

Nc1cc(Cl)cc(C(=O)O)c1Cl
inactive: all assays above

c1ccc(N=Nc2ccccc2)cc1
inactive: all assays above

CC(C)N(Cc1ccccc1)C(=O)C(C)(C)C
inactive: all assays above

COc1cc(C=O)cc2c1[C@H](COC(N)=O)[C@]1(OC(C)=O)ON2C[C@H]2[C@@H]1N2C(C)=O
active: [1] 4.63 µM | [2] 1.99 µM | [3] 6.18 µM | [4] 6.63 µM | [5] 2.11 µM | [6] 3.6 µM | [7] 1.18 µM | [8] 1.3 µM | [9] 3.91 µM | [10] 4.5 µM | [11] 0.485 µM | [12] 3.59 µM | [13] 4.54 µM | [14] 3.7 µM | [15] 0.224 µM | [16] 4.87 µM | [17] 1.19 µM | [18] 2.21 µM | [19] 4.5 µM

CNC(=O)Oc1cccc2c1OC(C)(C)C2
inactive: all assays above

O=P(OCCCl)(OCCCl)OCCCl
inactive: all assays above

O=[N+]([O-])C(Br)(CO)CO
active: [6] 34.3 µM | [7] 29.5 µM | [10] 28.1 µM | [11] 24.7 µM | [12] 32.7 µM | [13] 30.3 µM | [14] 32.7 µM | [15] 24.7 µM | [17] 28.5 µM | [19] 28.1 µM
inactive: [1] | [2] | [3] | [4] | [5] | [8] | [9] | [16] | [18]

C[N+](C)(C)CC1CO1 (stereo not given)
inactive: all assays above

CS(=O)(=O)NC(=O)c1cc(Oc2ccc(C(F)(F)F)cc2Cl)ccc1[N+](=O)[O-]
active: [7] 20 µM
not listed: [16]
inactive: all other assays above

O=[N+]([O-])c1ccc(Oc2ccc(Cl)cc2Cl)cc1
active: [17] 20 µM
inactive: all other assays above

CC(C)(C)C(O)(CCc1ccc(Cl)cc1)Cn1cncn1 (stereo not given)
inactive: all assays above
